Source: PubChem BioAssay (NCI)
Compounds without any hit were thinned out: in the full panel of roughly 83,000, 20% have a hit.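 The test compound was applied at a single concentration to cells in 96-well plates for 48 hours, and percent growth was recorded.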 Unmarked numbers belong to inactive results. The source made the active and inactive calls. How the source made its calls: active means growth percent below 10; inactive means the rest.

These compounds were tested on HL-60(TB) leukemia (assay: NCI-60 one-dose screen, 48 h (100 = growth as untreated, 0 = no growth, -100 = all killed)). Settings: 10 µM unless noted.
In the case of `Oc1c(Cl)cc(Cl)c2ccc(CN3CCNCC3)nc12`, the growth is reported as 44.1%.
With `COc1cc2ncnc(Nc3ccc(Oc4ccnc(C)c4)c(C)c3)c2cc1NC(=O)CC1CCSS1` (stereo not given) the growth was -45.8% (active).
`Cc1n[nH]c(C)c1-c1c(C)n[nH]c1C` was tested, and the growth was -6.88% (active).
`O=C(Nc1ccc(Oc2ccc(F)cc2)c(Cl)c1)c1cccnn1` gave a growth of 56.3%.
With `O=C(c1cccc(Br)c1)N1CCN(c2ccnc3cc(Cl)ccc23)CC1` the growth was 92.6%.
For `O=C1C=CC(=Nc2cc(Br)c(O)c(Br)c2)C=C1`, the growth was 29.9%.
`Clc1nc(Cl)c2ncn(C/C=C\Cn3cnc4c(Cl)nc(Cl)nc43)c2n1` was tested, and the growth was -70.2% (active).
Work on `Nc1nc2ncc(CNc3ccc(C(=O)NC(CCC(=O)NC(CCC(=O)NC(CCC(=O)NC(CCC(=O)NC(CCC(=O)O)C(=O)O)C(=O)O)C(=O)O)C(=O)O)C(=O)O)cc3)nc2c(=O)[nH]1` (stereo not given) yielded a growth of 93.5%.
Compound `CCOC(=O)/C(C)=C\c1ccc(OC)c(OC)c1` has a growth of 88.4%.
`CCn1c(O)c(/C=N/NC(=O)C(C)c2ccc(CC(C)C)cc2)sc1=S` (stereo not given) was tested, and the growth was -32.5% (active).
For `Cc1c(N2CN3C[C@H](C)N4CN(c5c(C)n(C)n(-c6ccccc6)c5=O)CN5C[C@@H](C)N(C2)C3C54)c(=O)n(-c2ccccc2)n1C` (stereo not given in full), the growth was -14.5% (active).
With `O=C(O)c1cccc2cccc(-c3c4ccc(=O)c(O)c-4oc4c(O)c(O)ccc34)c12` the growth was 67.6%.
`O=c1ccn(C2OC(F)(CO)C(O)C2F)c(=O)[nH]1` (stereo not given) was tested, and the growth was 114%.
Work on `CCOc1ccc(-n2nc(C(=O)Nc3cc(OC)c(OC)c(OC)c3)nc2-c2cc(OC)c(OC)c(OC)c2)cc1` yielded a growth of 98.2%.
`CC(=O)NCCCS(=O)(=O)O` showed a growth of 102%.
`CC(/C=N/NC(N)=S)Cc1ccc(C(C)C)cc1` (stereo not given) showed a growth of 44.3%.
`C=C(C)[C@@H]1CC[C@]2(CN)CC[C@]3(C)[C@H](CC[C@@H]4[C@@]5(C)CCCNC(C)(C)[C@@H]5CC[C@]43C)[C@@H]12` was tested, and the growth was -52.8% (active).
With `CCOc1ccc(NC(=O)CSc2oc(-c3ccccc3)nc2S(=O)(=O)c2ccc(C)cc2)cc1` the growth was 65.6%.
In the case of `CN(C)c1ccc2[nH]c3c(C(N)=O)cc(=O)c(=O)c=3oc2c1`, the growth is reported as -2.19% (active).
`CCCCCN1C=C/C(=C\C(=O)N(C)c2cccc3ccccc23)c2ccccc21` was tested, and the growth was 97.1%.
For `COC(=O)[C@H](C)NC(=O)NC(=O)NC(=O)CI`, the growth was -51% (active).
`COc1cc(OC)c(/C=C/S(=O)(=O)Cc2cnc(OC)c(N)c2)c(OC)c1` was tested, and the growth was -39.5% (active).
In the case of `COc1ccc(/C=N/NC(=O)c2cnn3c2NC(c2ccccc2)C3)cc1OC1CCCC1` (stereo not given), the growth is reported as 101%.
`CCNc1nc(S(=O)(=O)CC)nc2ccccc12` was tested, and the growth was 91.8%.
`Cc1cccc(OCC(O)CN2CCN(c3ccc(Cl)cc3)CC2)c1` (stereo not given) was tested, and the growth was 97.9%.
`Cc1c(C(N)=O)sc2nc(SCC(=O)Nc3ccc(Cl)cc3)n(-c3ccccc3)c(=O)c12` was tested, and the growth was 171%.
`O=C(/C=C/c1cccc(Cl)c1)c1cccc(OCCCOc2cccc(C(=O)/C=C/c3cccc(Cl)c3)c2)c1` gave a growth of 93.1%.
In the case of `Cc1ccc(NC2=CC(=O)C(=O)c3ccccc32)cc1`, the growth is reported as 18.4%.
`CCOC(=O)CNC(=O)Nc1ccc(Oc2ccc(NC(=O)NCC(=O)OCC)cc2)cc1` showed a growth of 108%.
With `CCCc1cc2cc(-n3nc(C)c4c3CC(C)(C)CC4=O)cc(NC3CCSCC3)c2c(=O)[nH]1` the growth was 49.4%.
`O=C1c2cccc3c(-c4ccc5c(c4)ncn5C4CCCCC4)ccc(c23)C(=O)N1CCO` was tested, and the growth was 103%.
`COc1ccc(NC(=O)CCn2cnc3c(cc(-c4ccccc4)n3-c3ccccc3)c2=O)cc1` was tested, and the growth was 95.9%.
For `COc1ccc(-c2onc(N)c2-c2cc(OC)c3c(c2)OCO3)cc1`, the growth was -31.4% (active).
In the case of `CC(=O)NC1(C(=O)O)CCCC1`, the growth is reported as 101%.
`CC(O)CCC(C)[N+](=O)[O-]` (stereo not given) gave a growth of 96.9%.
For `COc1ccc(-c2nsc3c2NC(=O)CC3c2cccc(F)c2)cc1` (stereo not given), the growth was 39.2%.
`O=S(=O)(NCCCNc1nccc(-c2cn(-c3ccccc3)nc2-c2ccc(Cl)c(O)c2)n1)c1ccccc1` was tested, and the growth was 83.4%.
`Cc1ccc2oc(=O)cc(-c3cc(-c4cc5ccccc5oc4=O)nc(N)c3C#N)c2c1` showed a growth of 93.5%.
In the case of `CC1=C([Se]CC(OC(=O)[C@@H](CSSC(C)(C)C)NC(=O)C(C)(C)C)C(=O)NCCCCCC(=O)OCc2ccccc2)C(=O)c2ccccc2C1=O` (stereo not given in full), the growth is reported as -24.4% (active).
`Cc1ccc(NCCN(C)CC(C)O)c2c(=O)c3ccccc3sc12` (stereo not given) was tested, and the growth was 31.3%.
